# Measurements reported in PubChem BioAssay.
# Calls of active or inactive are those of the source. Unless noted, how the calls were made is not given here.
# Assays:
# [1] = compound effects on lung adenocarcinoma cell viability – A549, calcein-AM fluorescence, 48 h, basal, profiling panel (AID 1162); settings: higher = more signal; further: test concentration not given here
# [2] = compound effects on differentiated 3T3-L1 adipocyte viability – cell-based, 3T3-L1 adipocytes, calcein-AM fluorescence, 48 h, basal, profiling panel (AID 1163); settings: 3T3-L1 adipocytes viability, higher = more signal; further: test concentration not given here
# [3] = compound effects on hepatocellular carcinoma cell viability – HepG2, calcein-AM fluorescence, 48 h, basal, profiling panel (AID 1164); settings: higher = more signal; further: test concentration not given here
# [4] = compound effects on multiple myeloma cell viability – MM1S, calcein-AM fluorescence, 48 h, basal, profiling panel (AID 1165); settings: higher = more signal;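 further: viability of MM1S multiple myeloma cells under basal unstimulated conditions; test concentration not given here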
# [5] = calcein-AM signal in unstimulated myeloma cells – cell-based, calcein-AM fluorescence, 48 h, PK04 Diversity Set, profiling panel (AID 1166); settings: RPMI8226 myeloma viability, higher = more signal;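 further: cells grown under basal conditions without added stimulus; test concentration not given here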
# [6] = JC-1 mitochondrial signal, unstimulated HepG2 cells – cell-based, JC-1 fluorescence, 24 h, 100 nL compound, profiling panel (AID 1167); settings: HepG2 mitochondrial potential, higher = more signal; further: test concentration not given here
# [7] = JC-1 mitochondrial signal, unstimulated adipocytes – cell-based, JC-1 fluorescence, 3T3-L1 adipocytes, 24 h, 100 nL compound, profiling panel (AID 1168); settings: JC-1 mitochondrial fluorescence, higher = more signal, called active from +8 up or from −8 down; further: test concentration not given here
# [8] = JC-1 mitochondrial signal, unstimulated myeloma cells – cell-based, JC-1 fluorescence, RPMI8226, 24 h, 100 nL compound, profiling panel (AID 1169); settings: JC-1 mitochondrial potential fluorescence, higher = more signal; further: test concentration not given here
# [9] = JC-1 mitochondrial signal, unstimulated MM1S myeloma – cell-based, JC-1 fluorescence, 24 h, 100 nL compound, profiling panel (AID 1170); settings: MM1S mitochondrial potential, higher = more signal; further: test concentration not given here
# [10] = resazurin metabolic signal in A549 cells – cell-based, resazurin fluorescence, 24 h, PK04 Diversity Set, profiling panel (AID 1171); settings: A549 viability, higher = more signal, called active from +8 up or from −8 down; further: test concentration not given here
# [11] = resazurin metabolic signal in HepG2 cells – cell-based, resazurin fluorescence, 24 h, PK04 Diversity Set, profiling panel (AID 1172); settings: HepG2 viability, higher = more signal; further: test concentration not given here
# [12] = budding yeast growth changes without added modifier – OD600, strain BY4716, 24 h, basal condition, primary screen (AID 1173); settings: S. cerevisiae BY4716 growth, OD600, 24 h; higher = more signal, called active from +8 up or from −8 down
# [13] = viability profiling in MM1S myeloma cells – cell-based, resazurin fluorescence, basal, 24 h, PK04 Diversity Set, profiling panel (AID 1174); settings: higher = more signal, called active from +8 up or from −8 down; further: test concentration not given here
# [14] = molecular target: Dihydroorotate dehydrogenase (quinone), mitochondrial (Plasmodium falciparum (isolate 3D7)) (UniProt Q08210); test: inhibition of P. falciparum DHODH – biochemical, C-terminal His tag, absorbance 600 nm, primary screen (AID 1175); settings: PfDHODH enzyme, DCIP absorbance 600 nm; higher = more signal, called active from +8 up or from −8 down;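 further: recombinant parasite enzyme with a five histidine tag at its C terminus; test concentration not given here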
# Chain of Dihydroorotate dehydrogenase (quinone), mitochondrial (Plasmodium falciparum (isolate 3D7)) (Q08210 whole entry, looked up): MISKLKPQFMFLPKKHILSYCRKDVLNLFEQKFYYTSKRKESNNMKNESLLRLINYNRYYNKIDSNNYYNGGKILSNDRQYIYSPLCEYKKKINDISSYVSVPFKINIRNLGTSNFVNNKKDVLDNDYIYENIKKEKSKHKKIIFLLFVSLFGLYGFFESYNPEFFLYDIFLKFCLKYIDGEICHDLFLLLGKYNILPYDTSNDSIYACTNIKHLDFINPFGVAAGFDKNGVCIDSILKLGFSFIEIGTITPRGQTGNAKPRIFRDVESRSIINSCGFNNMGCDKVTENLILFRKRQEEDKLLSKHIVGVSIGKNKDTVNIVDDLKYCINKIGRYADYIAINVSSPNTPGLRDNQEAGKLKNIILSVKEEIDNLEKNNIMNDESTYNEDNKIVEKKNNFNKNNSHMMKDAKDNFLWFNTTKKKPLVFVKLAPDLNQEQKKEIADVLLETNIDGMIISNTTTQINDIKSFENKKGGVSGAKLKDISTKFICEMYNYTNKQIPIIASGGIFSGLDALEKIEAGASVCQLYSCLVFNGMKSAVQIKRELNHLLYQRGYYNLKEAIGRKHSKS
# [15] = inhibition of PAO1 biofilm formation – strain PAO1, LB-PBS medium, absorbance 600 nm, primary screen (AID 1176); further: test concentration not given here; settings: P. aeruginosa PAO1 growth/biofilm, A600, 12 h; higher = more signal
# [16] = growth modulation of vineyard yeast isolate – strain RM11-1a, OD600, basal, 24 h, primary screen (AID 1177);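 further: cultures grown under basal conditions with no added stressor; test concentration not given here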; settings: S. cerevisiae RM11-1a growth, OD600, 24 h; higher = more signal, called active from +8 up or from −8 down
# [17] = growth of efflux-deficient E. coli DRC39 – strain DRC39, OD650, 24 h, E. coli filamentation inducers, primary screen (AID 1178);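 further: growth measured as culture turbidity by optical density at 650 nm; test concentration not given here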; settings: E. coli DRC39 acrAB, higher = more signal, called active from +8 up or from −8 down
# [18] = growth of efflux-deficient E. coli DRC39 – strain DRC39, OD650, 48 h, E. coli filamentation inducers, primary screen (AID 1179);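 further: screen aims at cell division blockers that make cells filament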; settings: E. coli DRC39 delta-acrAB growth, higher = more signal, called active from +8 up or from −8 down
# [19] = viability profiling in RPMI8226 myeloma cells – cell-based, resazurin fluorescence, basal, 24 h, PK04 Diversity Set, profiling panel (AID 1180); settings: higher = more signal;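 further: RPMI8826 multiple myeloma cell line at 5000 cells per well; test concentration not given here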
# [20] = molecular target: E3 ubiquitin-protein ligase XIAP (Homo sapiens) (UniProt P98170); test: small molecules binding XIAP protein – biophysical, small-molecule microarray, fluorescence 635 nm, primary screen (AID 1181); settings: higher = more signal;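 further: score merges 667 nm emission and signal to noise over triplicate slides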
# Chain of E3 ubiquitin-protein ligase XIAP (Homo sapiens) (P98170 whole entry, looked up): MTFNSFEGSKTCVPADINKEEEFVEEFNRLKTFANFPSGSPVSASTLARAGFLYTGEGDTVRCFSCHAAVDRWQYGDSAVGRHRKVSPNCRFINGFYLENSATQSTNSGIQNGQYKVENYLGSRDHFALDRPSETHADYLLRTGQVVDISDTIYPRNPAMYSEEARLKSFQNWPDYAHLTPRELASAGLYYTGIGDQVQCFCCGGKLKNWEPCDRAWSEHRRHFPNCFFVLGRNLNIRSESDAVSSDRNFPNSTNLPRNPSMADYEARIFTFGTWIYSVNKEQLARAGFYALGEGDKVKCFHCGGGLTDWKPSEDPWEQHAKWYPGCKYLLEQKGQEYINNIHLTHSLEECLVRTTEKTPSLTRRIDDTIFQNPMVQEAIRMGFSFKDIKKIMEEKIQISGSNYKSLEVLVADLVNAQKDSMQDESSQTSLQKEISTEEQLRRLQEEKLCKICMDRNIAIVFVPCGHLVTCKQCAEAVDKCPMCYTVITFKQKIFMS
Structure (SMILES),z-score [1],z-score [2],z-score [3],z-score [4],z-score [5],z-score [6],z-score [7],z-score [8],z-score [9],z-score [10],z-score [11],z-score [12],z-score [13],composite z-score [14],z-score [15],z-score [16],z-score [17],z-score [18],z-score [19],composite z-score [20]
O=C(Cc1ccccc1)[C@H]1C2C=CCCC(c3ccccc3)=C2CN1Cc1ccccc1 (stereo not given in full),0.128,0.169,0.436,0.743,0.602,0.655,0.122 (inactive),-0.196,0.584,0.807 (inactive),1.37,-2.98 (inactive),0.806 (inactive),-0.658 (inactive),1.44 (inactive),-0.546 (inactive),1.64 (inactive),1.29 (inactive),1.08,-0.441
CCCNC(=O)[C@@]1(C)c2ccccc2C(=O)N(c2ccc(C)cn2)[C@H]1c1ccc(CO)cc1,0.666,0.343,-0.146,-0.108,0.526,0.204,-0.0622 (inactive),0.0215,0.43,-0.407 (inactive),-0.112,-0.397 (inactive),0.268 (inactive),-0.281 (inactive),0.484 (inactive),-0.306 (inactive),-0.398 (inactive),-0.586 (inactive),-0.388,-0.127
COc1cc(C(O)C2C=CC3C(=O)N(C)C(=O)C3N2Nc2ccccc2)cc(OC)c1OC (stereo not given),0.212,0.555,-0.0987,0.0355,0.438,-0.349,-0.604 (inactive),0.221,-0.471,0.144 (inactive),-0.237,-2.86 (inactive),0.162 (inactive),0.377 (inactive),0.586 (inactive),0.155 (inactive),-0.654 (inactive),-0.852 (inactive),-0.0998,0.14
CC(C)c1ccc(NN2C(C(O)c3ccc(F)cc3)C=CC3C(=O)N(c4ccccc4)C(=O)C32)cc1 (stereo not given),0.394,-1.37,0.747,-1.12,-1.46,-1.18,-0.382 (inactive),0.282,-0.958,-0.12 (inactive),-0.0361,-2.21 (inactive),-1.25 (inactive),0.319 (inactive),1.36 (inactive),0.737 (inactive),-0.159 (inactive),0.127 (inactive),-0.895,-0.226
COc1ccc([Si](C)(C)[C@H]2[C@H](CC(=O)N(CCO)Cc3ccccc3)O[C@@]3(C(=O)N(C)c4c(Br)cc(C)cc43)[C@@H]2C)cc1,-3.51,-0.346,-4.11,-2.75,-4.66,-2.26,0.0268 (inactive),-1.07,-2.16,-1.02 (inactive),-1.86,-2.5 (inactive),-2.84 (inactive),-0.474 (inactive),1.94 (inactive),0.257 (inactive),1.32 (inactive),0.677 (inactive),-5.31,0.868
[N-]=[N+]=Nc1ccccc1C[C@]1(C(=O)O)COC(c2ccc(OCCCO)cc2)=N1,-0.118,0.909,0.215,-0.0932,-0.747,-0.253,-1.19 (inactive),-0.329,0.529,-0.98 (inactive),-0.365,-0.231 (inactive),0.037 (inactive),1.04 (inactive),0.0254 (inactive),0.212 (inactive),0.438 (inactive),-0.8 (inactive),0.404,0.245
NC(=O)[C@@]1(Cc2ccccc2)COC(c2ccc(OCCCO)cc2)=N1,-0.291,-0.0025,0.532,0.064,-0.453,-0.798,-0.392 (inactive),-0.759,-0.172,0.138 (inactive),-0.101,0.539 (inactive),0.153 (inactive),1.86 (inactive),-0.0304 (inactive),1.58 (inactive),2.1 (inactive),0.595 (inactive),-0.0366,-0.0559
O=C(NCCN1CCOCC1)[C@@H]1c2ccccc2C(=O)N(Cc2ccccc2Cl)[C@H]1c1ccc(CO)cc1,0.53,-0.249,1.15,-0.142,0.125,3.16,0.64 (inactive),-0.695,-0.408,0.59 (inactive),-0.0211,0.199 (inactive),-1.21 (inactive),-0.0473 (inactive),0.0993 (inactive),0.593 (inactive),0.447 (inactive),0.865 (inactive),-0.831,0.0178
CCOC(=O)C1=CC[C@@H](c2ccccc2F)N(S(=O)(=O)c2ccc(C)cc2)[C@H]1c1ccccc1,-0.982,-0.815,-0.244,-1.47,-0.413,2.25,-1.35 (inactive),-0.0368,-1.24,2.12 (inactive),0.325,0.837 (inactive),-0.0773 (inactive),-0.496 (inactive),0.698 (inactive),0.262 (inactive),-0.308 (inactive),-0.35 (inactive),-0.781,-0.195
